Results from PubChem BioAssay (NCATS).
Results filed as inconclusive are left out. Active and inactive are the calls of the source. Unless noted, calls follow the shape of the dose curve; as a rule, active = well fitted curve in the direction sought with a large enough effect; inconclusive = small, poorly fitted or top-dose-only effect, or another doubt; inactive = no such curve, though single readings can be large; an effect the other way counts as inactive or inconclusive.

Tests used:
[1] = qHTS assay to identify small molecule inhibitors of chordoma cells - UCH-1 (AID 1259355); also: nearly all actives have a fitted effect of over 55% in size; also: potency is read from the fitted curve at half-maximal effect; series mostly up to about 46 µM
Method in brief: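 Luminescent ATP read-out (CellTiter-Glo, 30min at room temperature) measured viability of UCH-1 cells exposed for 48hr to test drugs at 15 concentrations, co-dosed with a five-agent combination of auranofin, camptothecin, doxorubicin, rubitecan and topotecan.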

[2] = qHTS assay to identify small molecule inhibitors of chordoma cells - UCH-2 (AID 1259356); also: potency is read from the fitted curve at half-maximal effect
[3] = P-glycoprotein substrates identified in KB-8-5-11 adenocarcinoma cell line, qHTS therapeutic library screen (AID 1346987); also: nearly all actives have a fitted effect of over 65% in size; also: potency is read from the fitted curve at half-maximal effect
Method in brief: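 P-gp-mediated resistance screen: KB-8-5-11 cells treated 72 h with compounds in dose-response. CellTiter-Glo viability.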

[4] = NS1 protein of Zika virus - qHTS assay to identify small molecule inhibitors in human HEK 293 cells (AID 1347053); also: series mostly up to about 46 µM; nearly all actives have a fitted effect of over 55% in size
Method in brief: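 Following 20 h seeding, HEK 293 cells took compound, then 1 h later ZIKV MR766 (MOI = 0.5). Incubation ran 24 h at 37 C before TR-FRET detection of NS1; a drop in signal indicates inhibition.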

[5] = qHTS of pediatric cancer cell lines to identify multiple opportunities for drug repurposing: Primary screen for TC32 cells (AID 1347089); also: nearly all actives have a fitted effect of over 60% in size; also: potency is read from the fitted curve at half-maximal effect
Method in brief: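 TC32 cells, 500-1,000/well in growth medium, compound-treated 48 h at 37 °C; viability from CellTiter-Glo luminescence. Primary screen: MIPE 11-point (0.78 nM–46 µM final), NPC 8-point (0.59 nM–46 µM final); confirmatory at 11-point dilutions.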

[6] = qHTS of pediatric cancer cell lines to identify multiple opportunities for drug repurposing: Primary screen for DAOY cells (AID 1347090); also: nearly all actives have a fitted effect of over 55% in size; also: potency is read from the fitted curve at half-maximal effect
Method in brief: (§1)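 Eight- or eleven-point concentration series, 48 h treatment at 37 degrees C in growth media; readout CellTiter-Glo luminescence. Potency and efficacy were taken from the concentration-response curves.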

[7] = qHTS of pediatric cancer cell lines to identify multiple opportunities for drug repurposing: Primary screen for SJ-GBM2 cells (AID 1347091); also: potency is read from the fitted curve at half-maximal effect
Method in brief: as §1

[8] = qHTS of pediatric cancer cell lines to identify multiple opportunities for drug repurposing: Primary screen for A673 cells (AID 1347092); also: nearly all actives have a fitted effect of over 45% in size; also: potency is read from the fitted curve at half-maximal effect
Method in brief: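 A673 cells (500-1,000 cells/well) were treated 48 hours at 37 degrees C with compounds at 11-point (0.78 nM to 46 µM) or 8-point (0.59 nM to 46 µM) dilutions. Viability read by CellTiter-Glo luminescence; concentration-response curves fitted.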

[9] = qHTS of pediatric cancer cell lines to identify multiple opportunities for drug repurposing: Primary screen for SK-N-MC cells (AID 1347093); also: potency is read from the fitted curve at half-maximal effect
Method in brief: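 Metabolically active cells were quantified by ATP-dependent luminescence (CellTiter-Glo, 15 min at room temperature) following 48 h treatment. Cells had been plated at 500-1,000 per well and settled for 5 h beforehand.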

[10] = qHTS of pediatric cancer cell lines to identify multiple opportunities for drug repurposing: Primary screen for BT-37 cells (AID 1347094); also: potency is read from the fitted curve at half-maximal effect
Method in brief: (§2)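 Cells plated at 500-1,000/well in growth medium, compounds added after 5 h. MIPE tested at 11 points (from 0.78 nM), NPC at 8 points (from 0.59 nM). CellTiter-Glo luminescence after 48 h; concentration-response curves from primary screen.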

[11] = qHTS of pediatric cancer cell lines to identify multiple opportunities for drug repurposing: Primary screen for NB-EBc1 cells (AID 1347095); also: potency is read from the fitted curve at half-maximal effect
Method in brief: as §2

[12] = qHTS of pediatric cancer cell lines to identify multiple opportunities for drug repurposing: Primary screen for U-2 OS cells (AID 1347096); also: nearly all actives have a fitted effect of over 50% in size
Method in brief: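 Cells (500-1,000/well) in growth media were settled 5 h at 37 degrees C, then given compounds for 48 h. Viability was read as CellTiter-Glo luminescence. Primary runs used MIPE at 11 points (0.78 nM-46 µM) and NPC at 8 points (0.59 nM-46 µM); follow-ups used 11 points.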

[13] = Natriuretic polypeptide receptor (hNpr1) antagonism - Pilot counterscreen GloSensor control cell line (AID 1347045; calls by dose curve; also: series mostly up to about 38 µM)
Method in brief: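 This counterscreen uses HEK293 cells expressing the GIP/pGS-40F cGMP biosensor. Compound-treated cells are challenged with 50 uM sodium nitroprusside, and the luciferase signal is compared before and after stimulation.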

[14] = molecular target: Atrial natriuretic peptide receptor 1 (Homo sapiens) (UniProt P16066); test: Natriuretic polypeptide receptor (hNpr1) antagonism - Pilot screen (AID 1347049; calls by dose curve;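 also: agonist-evoked cGMP luminescence read 20 min after hNppA addition; series mostly up to about 58 µM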)
Atrial natriuretic peptide receptor 1 (Homo sapiens), sequence (P16066 whole entry, looked up): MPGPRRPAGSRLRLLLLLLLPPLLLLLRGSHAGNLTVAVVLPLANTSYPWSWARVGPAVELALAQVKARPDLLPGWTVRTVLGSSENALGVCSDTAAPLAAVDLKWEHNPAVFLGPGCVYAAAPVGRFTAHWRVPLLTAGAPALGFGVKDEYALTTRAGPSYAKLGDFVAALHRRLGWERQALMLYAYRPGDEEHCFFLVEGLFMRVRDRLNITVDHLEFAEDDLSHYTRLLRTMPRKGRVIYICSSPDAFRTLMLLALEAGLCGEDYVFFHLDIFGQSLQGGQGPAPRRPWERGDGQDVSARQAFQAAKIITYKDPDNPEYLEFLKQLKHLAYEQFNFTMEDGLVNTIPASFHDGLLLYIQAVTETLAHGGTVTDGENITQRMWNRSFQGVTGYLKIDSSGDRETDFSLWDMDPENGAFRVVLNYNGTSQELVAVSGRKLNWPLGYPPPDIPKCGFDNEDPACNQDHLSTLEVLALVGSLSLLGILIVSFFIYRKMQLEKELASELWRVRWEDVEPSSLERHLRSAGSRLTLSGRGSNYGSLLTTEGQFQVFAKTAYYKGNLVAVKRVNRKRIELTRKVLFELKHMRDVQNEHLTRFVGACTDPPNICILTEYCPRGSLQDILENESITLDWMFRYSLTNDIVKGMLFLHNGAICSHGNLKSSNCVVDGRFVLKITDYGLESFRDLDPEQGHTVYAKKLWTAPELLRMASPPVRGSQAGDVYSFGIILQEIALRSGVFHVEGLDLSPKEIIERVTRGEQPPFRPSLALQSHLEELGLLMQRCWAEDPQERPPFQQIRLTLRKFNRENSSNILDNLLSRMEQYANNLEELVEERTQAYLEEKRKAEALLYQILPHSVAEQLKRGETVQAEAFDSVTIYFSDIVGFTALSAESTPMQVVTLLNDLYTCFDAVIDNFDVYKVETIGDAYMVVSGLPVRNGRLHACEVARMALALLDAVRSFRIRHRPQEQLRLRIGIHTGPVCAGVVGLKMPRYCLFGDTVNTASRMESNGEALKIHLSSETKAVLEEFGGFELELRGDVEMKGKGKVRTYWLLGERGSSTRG
Method in brief: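 HEK293 cells co-expressing hNpr1 and the GloSensor pGS-40F cGMP luciferase sensor were preloaded with 2% GloSensor reagent for 2 h. Compounds were added for 30 min at room temperature, then cells were stimulated with 0.1 nM hNppA for 20 min before luminescence readout.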

[15] = molecular target: Atrial natriuretic peptide receptor 2 (Homo sapiens) (UniProt P20594); test: Natriuretic polypeptide receptor (hNpr2) antagonism - Pilot subtype selectivity assay (AID 1347050; calls by dose curve)
Atrial natriuretic peptide receptor 2 (Homo sapiens), sequence (P20594 whole entry, looked up): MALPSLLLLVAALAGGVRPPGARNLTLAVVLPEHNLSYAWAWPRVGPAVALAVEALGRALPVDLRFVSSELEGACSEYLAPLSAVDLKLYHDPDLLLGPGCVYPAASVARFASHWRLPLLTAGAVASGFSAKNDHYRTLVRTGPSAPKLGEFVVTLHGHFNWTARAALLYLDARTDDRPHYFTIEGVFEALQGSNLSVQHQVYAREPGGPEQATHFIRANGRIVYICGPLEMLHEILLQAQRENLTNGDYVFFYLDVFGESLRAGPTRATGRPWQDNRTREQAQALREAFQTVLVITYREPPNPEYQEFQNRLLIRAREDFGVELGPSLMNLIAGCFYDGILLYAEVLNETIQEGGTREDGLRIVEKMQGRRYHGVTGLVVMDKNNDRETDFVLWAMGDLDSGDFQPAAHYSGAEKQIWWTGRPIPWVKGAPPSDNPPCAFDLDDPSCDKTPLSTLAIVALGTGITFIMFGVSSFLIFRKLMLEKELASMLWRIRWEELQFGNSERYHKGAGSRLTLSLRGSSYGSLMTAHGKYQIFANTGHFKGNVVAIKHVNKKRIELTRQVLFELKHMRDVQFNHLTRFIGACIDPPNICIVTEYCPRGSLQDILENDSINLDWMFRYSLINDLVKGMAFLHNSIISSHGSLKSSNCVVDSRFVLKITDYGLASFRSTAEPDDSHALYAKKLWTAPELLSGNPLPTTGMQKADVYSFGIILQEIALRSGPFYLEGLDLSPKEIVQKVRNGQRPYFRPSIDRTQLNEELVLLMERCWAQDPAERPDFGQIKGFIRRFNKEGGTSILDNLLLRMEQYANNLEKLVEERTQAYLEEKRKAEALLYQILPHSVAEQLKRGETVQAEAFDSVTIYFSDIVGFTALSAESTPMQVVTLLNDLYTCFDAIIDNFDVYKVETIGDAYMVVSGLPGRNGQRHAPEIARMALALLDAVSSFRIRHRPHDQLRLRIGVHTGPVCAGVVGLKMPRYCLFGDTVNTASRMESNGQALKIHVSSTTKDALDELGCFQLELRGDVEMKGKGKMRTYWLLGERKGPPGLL
Method in brief: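 cGMP-sensor HEK293/hNpr2 cells; 2% GloSensor reagent 2 h RT; compounds 30 min; baseline luminescence read; 1 nM hNppC agonist 20 min RT; final luminescence read by CCD camera. Antagonism = reduced post-agonist signal.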

[16] = molecular target: T1, Tyrosine-protein phosphatase non-receptor type substrate 1 (Homo sapiens) + Leukocyte surface antigen CD47 (Homo sapiens) (UniProt P78324+Q08722); test: CD47-SIRPalpha protein protein interaction - LANCE assay qHTS validation (AID 1347057; active = well fitted curve in the direction sought with a large enough effect in the signal ratio, with a control signal flat, not every such curve was filed as active; the % refers to the signal ratio; also: series mostly up to about 38 µM)
T1 sequence (P78324 whole entry, looked up): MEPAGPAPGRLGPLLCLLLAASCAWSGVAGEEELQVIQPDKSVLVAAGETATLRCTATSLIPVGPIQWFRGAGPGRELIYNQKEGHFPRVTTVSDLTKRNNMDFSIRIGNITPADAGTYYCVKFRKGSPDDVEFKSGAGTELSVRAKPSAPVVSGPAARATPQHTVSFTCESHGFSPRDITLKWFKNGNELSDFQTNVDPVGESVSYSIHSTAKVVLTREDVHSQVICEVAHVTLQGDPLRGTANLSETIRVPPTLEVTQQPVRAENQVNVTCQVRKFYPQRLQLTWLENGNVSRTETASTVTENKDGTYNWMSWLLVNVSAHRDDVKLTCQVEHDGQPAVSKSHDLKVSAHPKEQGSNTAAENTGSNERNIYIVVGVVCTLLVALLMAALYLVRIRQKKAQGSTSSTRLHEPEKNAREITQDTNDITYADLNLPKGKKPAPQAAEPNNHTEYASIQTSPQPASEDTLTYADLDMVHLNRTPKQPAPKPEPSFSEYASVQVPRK
T1 sequence (Q08722 whole entry, looked up): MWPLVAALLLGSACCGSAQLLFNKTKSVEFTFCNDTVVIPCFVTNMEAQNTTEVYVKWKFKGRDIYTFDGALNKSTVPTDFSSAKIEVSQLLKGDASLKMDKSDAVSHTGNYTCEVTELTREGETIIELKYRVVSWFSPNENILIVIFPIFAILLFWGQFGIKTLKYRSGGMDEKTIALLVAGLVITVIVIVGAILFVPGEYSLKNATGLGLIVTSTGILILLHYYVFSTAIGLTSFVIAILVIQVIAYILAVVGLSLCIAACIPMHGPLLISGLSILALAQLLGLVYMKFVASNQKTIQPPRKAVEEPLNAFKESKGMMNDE
Method in brief: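 First, His-tagged CD47 and Eu-labelled anti-His antibody met the compound for 30 min; next, site-specifically biotinylated SIRPalpha was added for 30 min; finally streptavidin-APC was added before reading the TR-FRET ratio.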

[17] = molecular target: T1, Tyrosine-protein phosphatase non-receptor type substrate 1 (Homo sapiens) + Leukocyte surface antigen CD47 (Homo sapiens); test: CD47-SIRPalpha protein protein interaction - Alpha assay qHTS validation (AID 1347059);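 also: bead proximity luminescence from CD47 binding SIRPalpha after compound preincubation with SIRPalpha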
Method in brief: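 Soluble extracellular domains: Avi-tag biotinylated SIRPalpha (25 nM) preincubated 30 min RT with compound, then 6His-CD47 (12.5 nM) 30 min; Ni-NTA acceptor and streptavidin donor beads (10 ug/mL) 30 min, AlphaScreen read. PBS pH 7.4, 0.05% IGEPAL.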

[18] = molecular target: Parathyroid hormone/parathyroid hormone-related peptide receptor (Homo sapiens) (UniProt Q03431); test: qHTS for PTHR1 Agonists: Optimization Screen against the NCGC LOPAC library (AID 1347079);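 also: GloSensor cAMP luminescence in HEK-293 GP2 cells expressing human PTHR1 with IBMX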
Parathyroid hormone/parathyroid hormone-related peptide receptor (Homo sapiens), sequence (Q03431 whole entry, looked up): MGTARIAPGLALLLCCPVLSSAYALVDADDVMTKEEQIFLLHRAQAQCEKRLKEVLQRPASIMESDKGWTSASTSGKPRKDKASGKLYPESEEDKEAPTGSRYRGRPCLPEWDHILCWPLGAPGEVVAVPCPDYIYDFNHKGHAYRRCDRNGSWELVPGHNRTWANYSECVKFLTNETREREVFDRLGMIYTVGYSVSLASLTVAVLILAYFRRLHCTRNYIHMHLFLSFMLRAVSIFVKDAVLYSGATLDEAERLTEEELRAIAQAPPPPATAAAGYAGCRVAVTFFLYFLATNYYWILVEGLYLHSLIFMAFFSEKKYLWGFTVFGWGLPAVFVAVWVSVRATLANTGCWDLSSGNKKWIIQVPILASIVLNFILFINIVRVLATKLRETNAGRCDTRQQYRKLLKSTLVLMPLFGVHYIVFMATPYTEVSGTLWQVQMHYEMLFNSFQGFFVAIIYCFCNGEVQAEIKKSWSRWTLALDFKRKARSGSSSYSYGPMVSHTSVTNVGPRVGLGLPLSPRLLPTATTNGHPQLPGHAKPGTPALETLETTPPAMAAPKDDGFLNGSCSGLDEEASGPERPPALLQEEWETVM
Method in brief: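 Compounds were tested across a qHTS titration. PTHR1-expressing GP2 cells report cAMP rises via GloSensor luminescence after 1 hr compound exposure at 37C with IBMX present.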

[19] = molecular target: T1, Tyrosine-protein phosphatase non-receptor type substrate 1 (Homo sapiens) + Leukocyte surface antigen CD47 (Homo sapiens); test: CD47-SIRPalpha protein protein interaction - HTRF assay qHTS validation (AID 1347058; active = well fitted curve in the direction sought with a large enough effect in the signal ratio, not every such curve was filed as active; the % refers to the signal ratio; also: series mostly up to about 38 µM)
Method in brief: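 TR-FRET read (Ch1/Ch2 ratio) of soluble extracellular CD47 and Avi-biotinylated SIRPalpha domains in PBS pH 7.4 with 0.05% IGEPAL; 7-point compound titration. Sequential 30 min room-temperature steps; non-biotinylated SIRPalpha as control inhibitor.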

Measured: Potency

Nc1nc(N)c(-c2ccccc2)s1
inactive: [1] | [2] | [3] | [4] | [5] | [6] | [7] | [8] | [9] | [10] | [11] | [12]

CC(C)(Cc1c[nH]c2ccccc12)NCC(O)COc1ccccc1C#N (stereo unspecified)
inactive: [1] | [2] | [3] | [4] | [5] | [6] | [7] | [8] | [9] | [10] | [11] | [12]

CCCCCCCCOc1ccc(C(=O)c2ccccc2)c(O)c1
inactive: [1] | [2] | [3] | [4] | [5] | [6] | [7] | [8] | [9] | [10] | [11] | [12]

O=C(O)CCNC(=O)c1ccccc1
inactive: [1] | [2] | [3] | [4] | [5] | [6] | [7] | [8] | [9] | [10] | [11] | [12]

FC1(F)C(F)(F)C(F)(F)C2(F)C(F)(F)C(F)(F)C(F)(F)C(F)(F)C2(F)C1(F)F (stereo unspecified)
inactive: [1] | [2] | [3] | [4] | [5] | [6] | [7] | [8] | [9] | [10] | [11] | [12]

CC(=O)NCCCCCC(=O)O
inactive: [1] | [2] | [3] | [4] | [5] | [6] | [7] | [8] | [9] | [10] | [11]

NC(N)=NCc1cccc(I)c1
inactive: [1] | [2] | [3] | [13] | [14] | [15] | [4] | [16] | [17] | [18]

CC(C)(C)NC[C@H](O)COc1nsnc1N1CCOCC1
inactive: [1] | [2] | [3] | [13] | [14] | [15] | [4] | [16] | [19] | [17] | [18] | [5] | [6] | [7] | [8] | [9] | [10] | [11]

NS(=O)(=O)Cc1noc2ccccc12
inactive: [1] | [2] | [3] | [4] | [5] | [6] | [7] | [8] | [9] | [10] | [11]

CCOC(=O)[C@H](CCc1ccccc1)N[C@@H](C)C(=O)N1[C@H](C(=O)O)C[C@H]2CCCC[C@@H]21
inactive: [1] | [2] | [3] | [13] | [14] | [15] | [4] | [16] | [19] | [17] | [18]

O=C1C(CCS(=O)c2ccccc2)C(=O)N(c2ccccc2)N1c1ccccc1 (stereo unspecified)
inactive: [1] | [2] | [3] | [4] | [5] | [6] | [7] | [8] | [9] | [10] | [11] | [12]

C[C@H]1O[C@@H](O[C@H]2CC[C@@]3(C)[C@H](CC[C@@H]4[C@@H]3C[C@@H](O)[C@]3(C)[C@@H](C5=CC(=O)OC5)CC[C@]43O)C2)C[C@H](O)[C@@H]1O[C@H]1C[C@H](O)[C@H](O[C@H]2C[C@H](O)[C@H](O[C@@H]3O[C@H](CO)[C@@H](O)[C@H](O)[C@H]3O)[C@@H](C)O2)[C@@H](C)O1
active: [1] 708 nM | [2] 580 nM | [3] 651 nM | [5] 374 nM | [6] 266 nM | [7] 84.1 nM | [8] 266 nM | [9] 168 nM | [10] 123 nM | [11] 188 nM
inactive: [4]

CC(=O)NO
inactive: [1] | [2] | [3] | [4] | [5] | [6] | [7] | [8] | [9] | [10] | [11] | [12]

C[N+]12CCC(CC1)C(OC(=O)C(O)(c1ccccc1)c1ccccc1)C2 (stereo unspecified)
inactive: [1] | [2] | [3] | [4] | [5] | [6] | [7] | [8] | [9] | [10]

Cc1cc(-c2ccccc2)nnc1NCCN1CCOCC1
inactive: [1] | [2] | [3] | [4] | [5] | [6] | [7] | [8] | [9] | [10] | [11] | [12]

COc1cc([C@H]2Oc3cc([C@H]4Oc5cc(O)cc(O)c5C(=O)[C@@H]4O)ccc3O[C@@H]2CO)ccc1O
inactive: [1] | [2] | [3] | [4] | [6] | [7] | [10] | [12]
active: [9] 33500 nM

Cc1cc2c(OCC(CNC(C)(C)C)OC(=O)c3ccccc3)cccc2[nH]1 (stereo unspecified)
inactive: [1] | [2] | [3] | [5] | [6] | [7] | [8] | [9] | [10] | [11] | [12]

CCOc1ccc(NC(C)=O)cc1
inactive: [1] | [2] | [3] | [5] | [6] | [7] | [8] | [9] | [10] | [11] | [12]

C[C@H]1[C@H]2CC[C@H]3[C@@H]4CC=C5C[C@@H](N(C)C)CC[C@]5(C)[C@H]4CC[C@]23CN1C
inactive: [1] | [2] | [3] | [4] | [5] | [6] | [11]

CCCCC(CC)CN1CN(CC(CC)CCCC)CC(C)(N)C1 (stereo unspecified)
inactive: [1] | [2] | [3] | [4] | [5] | [6] | [8] | [10] | [11] | [12]
